Mito fusion yeast: mitochondrial division inhibition or fusion activation; 320,000 compounds, 0.23% hits; Potency, µM (top dose mostly 46.1 µM), for the others: at the highest dose growth rescue (activation), most hits filed as activators; S. cerevisiae fusion-defective mutant growth rescue, CellTiterGlo 48 h; also: % of control where 0% means no effect; nearly all actives have a fitted effect of over 45% in size
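Growth-rescue viability read-out: after 48 h at the non-permissive 37C in glycerol/ethanol YPEG, yeast mitochondrial fusion mutants are measured by CellTiterGlo luminescence; compounds (23 nl pinned per well) restoring growth score as division inhibitors or fusion activators.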
Abeta yeast res: compounds reversing amyloid beta toxicity in yeast. yeast expressing A-beta42, growth rescue, OD600, 48 h; response scale: 0% DMSO, 100% iron-clioquinol control. 410,000 compounds, 0.063% hits. Potency, µM (doses to about 46.1 µM), actives largely listed as activators. AID 1347071; also: nearly all actives have a fitted effect of over 55% in size
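Yeast growth medium received pinned compounds, then yeast cells expressing toxic A-beta were added; plates incubated at 30 C for 48 hr. Growth read as absorbance at 600 nm, normalized to DMSO and equimolar FeCl3 plus clioquinol controls.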
TDP43 rescue: TDP-43 toxicity inhibition in yeast | TDP-43 expressing yeast growth rescue, BacTiter-Glo, 24 h | Potency, µM (doses to about 46.1 µM), without a hit: top-dose growth rescue (activation), usual class: activators | 410,000 compounds, 1.8% hits; also: % of control where 0% means no effect; nearly all actives have a fitted effect of over 50% in size
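Yeast expressing TDP-43 (pregrown in raffinose, seeded at OD600=0.02 in galactose medium) exposed to compounds 24 hr at 30 deg C. Growth read by BacTiter-Glo luminescence; rescue of toxicity appears as increased signal.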
FUS suppressor: rescues growth of FUS-expressing yeast | S. cerevisiae FUS-expressing, growth rescue, OD600, 24 h | Potency, µM (top dose mostly 76.6 µM), actives largely listed as activators | 390,000 compounds, 0.24% hits | AID 1347120;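 also: plate controls were DMSO vehicle for no effect and reference control for full effect; nearly all actives have a fitted effect of over 55% in size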
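Yeast expressing FUS under galactose induction, OD 0.005 in 2% galactose medium; compounds in a dilution series, 24 h at 30C. Growth rescue by absorbance at 600 nm; CP55940 positive control, DMSO negative.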
aSyn yeast inh: alpha-synuclein toxicity inhibition in yeast | Yeast expressing alpha-synuclein, growth rescue, BacTiter-Glo, 24 h | Potency, µM (titrated, usually from 46.1 µM), for inactives: at the highest dose growth rescue (activation), usual class: activators | 370,000 compounds, 0.14% hits; also: % of control where 0% means no effect; nearly all actives have a fitted effect of over 65% in size
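Readout is rescue of growth in alpha-synuclein-expressing yeast, so inhibitors of toxicity appear as activators. Growth after 24 hr at 30 deg C in galactose medium is quantified by luminescence.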
An asterisk follows results filed as active; i = inactive; ? = inconclusive; nt = not tested or not shown; ! = not active in a repeat. An excerpt weighted towards active compounds, which were near 2.2% of everything screened. Calls follow the shape of the dose curve; as a rule, active = well fitted curve in the direction sought with a large enough effect; inconclusive = small, poorly fitted or top-dose-only effect, or another doubt; inactive = no such curve, though single readings can be large; an effect the other way counts as inactive or inconclusive. Potency is read from the fitted curve at half-maximal effect.

SMILES	Mito fusion yeast	Abeta yeast res	TDP43 rescue	FUS suppressor	aSyn yeast inh
CC12CCC3C(CCC4CC(=O)C(C(O)C(F)(F)F)CC43C)C1CCC2O (centres undefined)	nt	i	14µM*	i	14%
COC(=O)C1=C(c2ccc(OC(F)(F)F)cc2)C[C@@H]2CC[C@H]1N2C(=O)NCCOc1ccccc1	25%	i	?	?	3%
COC(=O)C1=C(c2ccc(Cl)c(C(F)(F)F)c2)C[C@@H]2CC[C@H]1N2C(=O)NCc1ccco1	8%	i	22µM*	i	1%
COC(=O)C1=C(c2ccc(OC(F)(F)F)cc2)C[C@@H]2CC[C@H]1N2C(=O)NCCOc1ccccc1Cl	26%	i	28µM*	?	10%
CN(C)C(=O)Oc1cccc(NC(=O)N2CCOCC2)c1	1%	i	13%	i	-2%
C[C@]12CCC(=O)C[C@H]1CC[C@@H]1[C@@H]2CC[C@]2(C)[C@@H](O)CC[C@@H]12	19%	nt	nt	nt	nt
CCC(=Nc1ccc(OC)cc1OC)c1c(O)n(C2CCCCC2)c(=O)[nH]c1=O	19%	i	16µM*	?	-12%
COC(=O)C1=C(c2ccc(Cl)c(C(F)(F)F)c2)C[C@@H]2CC[C@H]1N2C(=O)NCCOc1ccccc1	?	i	22µM*	22µM*	2%
Cc1cc(O)c2c(c1)OC(C)(C)C1=C2CC(C)CC1 (centres undefined)	-6%	i	13µM*	i	22%
COc1cccc(NC(=O)N2CCc3nc(Nc4ccc(C(C)C)cc4)ncc3C2)c1	nt	?	13µM*	i	30%
CCn1cc(C(=O)O)c(=O)c2ccc(C)nc21	5.8µM*!	?	-4%	i	8%
Cc1ccccc1C(=O)Nc1cc(-c2ccc(Cl)cc2)nn1-c1ccccc1	nt	i	?	i	nt
CCOc1ccc(/C=C/c2nc(C#N)c(NCc3ccccc3)o2)cc1	nt	i	?	i	nt
Cc1cc(O)c2c3c(c(=O)oc2c1)CCC(C)C3 (centres undefined)	-3%	i	0%	i	-20%
O=c1c2ccccc2[nH]c(=S)n1-c1cccc(C(F)(F)F)c1	nt	i	6.3µM*	i	?
C[C@H](CO)N1C[C@H](C)[C@H](CN(C)C(=O)Cc2ccncc2)Oc2ncc(Br)cc2C1=O	nt	i	4%	i	2%
CC12CC(=O)C3C(CCC4CC=CCC43C)C1CCC2=O (centres undefined)	nt	i	10µM*	nt	9%
O=C(NCCc1ccc(F)cc1)C(=O)NCC(c1cccs1)S(=O)(=O)c1ccc(Cl)cc1 (centres undefined)	nt	i	?	i	nt
Cc1ccc2c(C)c3ccc4ccccc4c3c[n+]2c1	nt	i	2.5µM*	nt	?
O=C(NCc1ccc(Cl)cc1)C1CCCN(C(=O)c2cnn(-c3ccc(F)cc3)c2-n2cccc2)C1 (centres undefined)	nt	i	?	?	nt
Cc1cc2oc(=O)cc(-c3ccccc3)c2c(C)c1-c1ccc(CO)cc1	nt	i	35µM*	i	-15%
ClCCN(CCCl)c1ccc(C=Nc2ccncc2)cc1	nt	nt	nt	nt	3%
O=C(O)CCC(=O)NCCC1=c2ccccc2=N/C1=C\c1c(O)n(Cc2ccc(F)cc2)c(=S)[nH]c1=O	9%	i	-2%	20µM*	-6%
Nc1c(C(=O)NC2CCCC2)c2nc3ccccc3nc2n1CC1CCCO1 (centres undefined)	-6%	i	13µM*	?	-2%
O=C(NCCc1ccccc1)[C@@H]1CC=C[C@@H]2CCN(Cc3ccc(Cl)c(Cl)c3)C(=O)[C@@H]21	nt	i	?	i	?
ClCCN(CCCl)c1ccc(/C=C/c2sc3ccccc3[n+]2CCCCI)cc1	nt	nt	nt	nt	-26%
COc1cc([C@@H]2c3cc4c(cc3[C@@H](O)[C@H]3COC(=O)[C@H]23)OCO4)cc(OC)c1O	nt	nt	nt	nt	-6%
C[C@@H]1CN([C@H](C)CO)C(=O)CCCn2nncc2CO[C@@H]1CN(C)C(=O)Nc1ccc(N2CCCCC2)cc1	nt	i	4%	i	0%

Bioassay records (PubChem)
